In PubChem BioAssay (EPA / NIEHS) one finds outcome and AC50 data, which are given here for 17 compounds.

Each structure is given as a SMILES string. The source holds several records for some structures; these can differ, active in one and inactive in another. Calls of active or inactive are those of the source. The calls were made as follows: active = hit-call score of the fitted dose curve at least 0.9, where 1 is the maximum; inactive = score below 0.9.

The term AC50 denotes the midpoint of the concentration-response curve, whichever way the signal moves.

The nature of experiment [1]: ATG_EGR_CIS: Attagene CIS-FACTORIAL HepG2 Assay for human Early Growth Response 1 (EGR1) (AID 2282938). The following applies: HepG2 Attagene CIS-FACTORIAL EGR reporter mRNA; actives raise or lower the signal. In short, it runs like this:
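Endpoint derived by bidirectional fitting versus DMSO vehicle. Method: cis-promoter reporter units transfected into HepG2, 24 h dosing, RNA isolation, RT-PCR with 6-FAM primer extension and HpaI digestion, then capillary electrophoresis fluorescence detection.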

A short description of experiment [2]: ATG_M_19_CIS: Attagene CIS-FACTORIAL HepG2 Assay for M19 Transcription Factor (Internal Marker) (AID 2282939). The following applies: HepG2 Attagene CIS-FACTORIAL M19 internal marker reporter; actives raise or lower the signal. The gist of the method:
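Transfect HepG2 with MRTU reporter library → dose chemical, 24 h → isolate total RNA, reverse-transcribe with oligo(dT) → PCR, 6-FAM label, HpaI cut (2 h, 37 C) → capillary electrophoresis. Bidirectional fit vs DMSO.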

Experiment [3] in a line: ATG_ERE_CIS: Attagene CIS-FACTORIAL HepG2 Assay for Estrogen Response Element (ERE) (AID 2282940). The following applies: HepG2 ERE cis-reporter, Attagene RNA transcript; actives raise or lower the signal. In short, it runs like this: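 Transient MRTU transfection of human HepG2; cis-element promoters; 24 h dosing; total RNA → RT (oligo dT) → PCR → 6-FAM primer extension → HpaI digest → CE fluorescence. Bidirectional fit, DMSO baseline.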

A short description of experiment [4]: ATG_Ets_CIS: Attagene CIS-FACTORIAL HepG2 Assay for human Erythroblast Transformation Specific (ETS) (AID 2282941). The following applies: HepG2 ETS cis-reporter transcription, actives raise or lower the signal. The gist of the method:
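Steps: transfect HepG2 with multiple reporter units; treat compound 24 h; isolate RNA, DNase-treat, reverse-transcribe; PCR-amplify, label with 6-FAM, digest with HpaI; separate by capillary electrophoresis. Activity fitted both directions versus DMSO.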

Experiment [5] has as its target Hepatocyte nuclear factor 3-beta (Homo sapiens) (UniProt Q9Y261). The experiment is described as follows: ATG_FoxA2_CIS: Attagene CIS-FACTORIAL HepG2 Assay for human Forkhead box A2 (FOXA2) (AID 2282942). Conditions: HepG2 cis-reporter transcription factor activity, 24 h; actives raise or lower the signal. In short, it runs like this: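 Measured: reporter mRNA induction or loss in HepG2 transiently carrying multiple cis-regulated reporter units, 24 h after dosing. Quantified by RT-PCR plus capillary electrophoresis, normalised to DMSO.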

Experiment [6] is described as follows: ATG_FoxO_CIS: Attagene CIS-FACTORIAL HepG2 Assay for human Forkhead box O (FoxO) (AID 2282943). The following applies: HepG2 Attagene cis-reporter, FoxO element, mRNA; actives raise or lower the signal. The gist of the method:
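Transfected HepG2 reporter cells exposed to test chemical for 24 h; reporter RNA measured by reverse transcription, PCR and fluorescent capillary electrophoresis; curves fitted for increases and decreases against DMSO.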

A short description of experiment [7]: ATG_GLI_CIS: Attagene CIS-FACTORIAL HepG2 Assay for human Zinc Finger Protein GLI1 (AID 2282945). The following applies: HepG2, Attagene cis-factorial reporter mRNA, GLI element; actives raise or lower the signal. The gist of the method: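 Transiently transfected HepG2 cells report endogenous transcription factor activity via cis-element-driven reporter units. After 24 h compound exposure, reporter mRNA was measured by RT-PCR with capillary electrophoresis; bidirectional fitting against DMSO baseline.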

Experiment [8] deals with Bile acid receptor (Homo sapiens) (UniProt Q96RI1). The experiment is described as follows: ATG_IR1_CIS: Attagene CIS-FACTORIAL HepG2 Assay for human Nuclear Receptor Subfamily 1 Group H Member 4 (NR1H4), IR1 submotif (AID 2282946). Conditions: IR1 reporter transcription, actives raise or lower the signal. In short, it runs like this: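 HepG2 cells transiently transfected with multiple cis-promoter-driven reporter units to measure endogenous transcription factor activity; 24 h exposure. Reporter mRNA read by RT-PCR, FAM labelling, HpaI digestion and capillary electrophoresis. Bidirectional fit versus DMSO.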
Bile acid receptor (Homo sapiens), sequence (Q96RI1 whole entry, looked up): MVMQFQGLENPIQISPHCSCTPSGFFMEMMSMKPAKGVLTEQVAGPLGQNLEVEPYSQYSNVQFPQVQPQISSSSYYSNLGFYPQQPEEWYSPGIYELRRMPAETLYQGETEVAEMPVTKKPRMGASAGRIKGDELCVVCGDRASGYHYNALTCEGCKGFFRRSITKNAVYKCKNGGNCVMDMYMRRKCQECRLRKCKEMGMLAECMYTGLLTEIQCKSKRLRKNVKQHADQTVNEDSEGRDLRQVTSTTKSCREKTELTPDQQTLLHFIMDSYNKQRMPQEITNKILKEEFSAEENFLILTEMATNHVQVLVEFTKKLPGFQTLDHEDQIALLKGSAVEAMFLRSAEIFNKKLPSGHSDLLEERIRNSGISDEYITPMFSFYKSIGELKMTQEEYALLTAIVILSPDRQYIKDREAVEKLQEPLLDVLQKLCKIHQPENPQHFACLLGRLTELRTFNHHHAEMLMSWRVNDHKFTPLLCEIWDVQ

Experiment [9] in a line: ATG_GRE_CIS: Attagene CIS-FACTORIAL HepG2 Assay for human Glucocorticoid Response Elements (GRE) (AID 2282947). The following applies: HepG2 GRE cis-reporter, Attagene multiplex mRNA; actives raise or lower the signal. The gist of the method:
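Endogenous transcription factor activity is read through cis-element reporter constructs transiently transfected into HepG2 cells. After 24 h treatment, labelled RT-PCR products are resolved by capillary electrophoresis; DMSO sets baseline for bidirectional curve fitting.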

A short description of experiment [10]: ATG_GATA_CIS: Attagene CIS-FACTORIAL HepG2 Assay for human GATA Binding Protein (AID 2282944). Conditions: HepG2 GATA cis-element reporter, Attagene multiplex mRNA; actives raise or lower the signal. The gist of the method: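 Transient MRTU transfection, HepG2, 24 h compound exposure. Total RNA → oligo(dT) RT → PCR → 6-FAM primer extension → HpaI cut → CE. Bidirectional fit vs DMSO.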

Hepatocyte nuclear factor 3-beta (Homo sapiens), sequence (Q9Y261 whole entry, looked up): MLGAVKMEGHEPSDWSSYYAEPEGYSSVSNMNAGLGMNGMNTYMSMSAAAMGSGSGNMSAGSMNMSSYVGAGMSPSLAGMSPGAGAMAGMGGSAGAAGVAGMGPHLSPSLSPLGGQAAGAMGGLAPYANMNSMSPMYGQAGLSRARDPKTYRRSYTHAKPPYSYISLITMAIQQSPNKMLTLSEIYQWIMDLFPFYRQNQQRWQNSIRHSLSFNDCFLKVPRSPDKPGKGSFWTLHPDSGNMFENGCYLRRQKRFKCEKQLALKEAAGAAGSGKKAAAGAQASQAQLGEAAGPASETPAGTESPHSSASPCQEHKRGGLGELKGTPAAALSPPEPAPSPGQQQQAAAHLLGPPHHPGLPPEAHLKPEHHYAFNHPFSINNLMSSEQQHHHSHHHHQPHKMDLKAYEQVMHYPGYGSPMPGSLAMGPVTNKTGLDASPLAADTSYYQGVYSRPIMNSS

With `N#CCc1ccc(Cl)cc1`, the compound was classed as inactive in [1], in [2], in experiment [3], in experiment [4], in experiment [5] and in experiment [6]. Besides, the outcome in experiment [7], in [8] and in [9] was inactive.
With `Cc1ccccc1N`, the call in experiment [1], in experiment [2], in experiment [4], in [5], in experiment [6] and in experiment [10] was inactive. Also, in experiment [7], the compound was classed as inactive.
Consider `COP(=S)(OC)Oc1c(Cl)cc(C)cc1Cl`, for which the outcome in experiment [1], in experiment [2], in experiment [4], in [5], in experiment [6] and in [7] was inactive. Also, the compound was classed as inactive in [9]. Further, the concentration at half-maximal activity (AC50) in experiment [3] was 9.77 µM (active).
Regarding `C[C@@H]1C[C@@H]([C@H](O)CC2CC(=O)NC(=O)C2)C(=O)[C@@H](C)C1`, the outcome in experiment [1], in experiment [2], in experiment [5], in experiment [7] and in [8] was inactive. Further, the AC50 in experiment [4] was 6.31 µM (active) [middle of 4 runs]; in [5] it was 10.1 µM (active); in experiment [8], 0.304 µM (active).
Take `C=C(C)C(=O)[O][Sn]([CH2]CCC)([CH2]CCC)[CH2]CCC`: the outcome in experiment [1], in [2], in [3], in experiment [4], in experiment [5] and in [7] was inactive. For the same compound, the compound was classed as inactive in experiment [9]. Further, the AC50 in experiment [6] was 0.665 µM (active); in [8], 0.0112 µM (active).
For `O=C(Cc1ccccc1)c1ccccc1`, the result in experiment [1], in [2], in experiment [4], in experiment [5], in [6] and in experiment [7] was inactive. Further, the result in experiment [8] and in experiment [9] was inactive. The AC50 in [3] is 24.9 µM (active).
As for `O=[N+]([O-])c1ccc2c3c(cccc13)CC2`, the compound was called inactive in experiment [1], in experiment [2], in experiment [3], in experiment [4], in experiment [5] and in [6]. Further, the result in experiment [7], in experiment [8] and in experiment [9] was inactive.
Turning to `C(=NC1CCCCC1)=NC1CCCCC1`, the AC50 in [1] was 3.17 µM (active). Moreover, the compound was classed as inactive in [2], in experiment [3], in experiment [4], in [5], in experiment [6] and in experiment [7]. Also, in [8], the call was inactive.
On to `COP(=S)(OC)Oc1ccc(S(=O)(=O)N(C)C)cc1`, for which the call in experiment [1], in experiment [2], in experiment [3], in experiment [4], in experiment [5] and in experiment [6] was inactive. In addition, the outcome in experiment [7] and in experiment [9] was inactive.
For the compound `c1cc[c]([Hg][c]2ccccc2)cc1`, in experiment [1], the AC50 is 26.4 µM (active). Also, the compound was called inactive in experiment [2], in experiment [3], in experiment [4], in experiment [5], in [6] and in experiment [7]. Further, the compound was called inactive in experiment [8] and in experiment [9].
`Cl/C=C/Cl`: the call in experiment [1], in experiment [2], in [3], in [4], in experiment [5] and in experiment [6] was inactive. Also, the call in [7] and in [9] was inactive.
With `O=C(O)C(F)(F)C(F)(F)C(F)(F)C(F)(F)C(F)(F)C(F)(F)F`, the outcome in experiment [1], in [2], in experiment [4], in [5], in experiment [6] and in experiment [10] was inactive. Also, the compound was called inactive in [7] and in experiment [8].
As for `O=C(NCO)NCO`, the compound was called inactive in experiment [1], in experiment [2], in experiment [4], in [5], in [6] and in experiment [7]. Also, the call in experiment [9] was inactive. For the same compound, the concentration at half-maximal activity (AC50) in experiment [3] is 54.5 µM (active).
As to `CC(=[OH+])/C=C(/C)[O-].CC(=[OH+])/C=C(/C)[O-].CC(=[OH+])/C=C(/C)[O-].[Fe]`, the outcome in experiment [1], in [2], in experiment [3], in [4], in [5] and in experiment [6] was inactive. Besides, the outcome in experiment [7], in experiment [8] and in experiment [9] was inactive.
For `CCSC(C)CC1CC(=O)C(C(CC)=NOC/C=C/Cl)=C(O)C1` (stereo not drawn), the compound was classed as inactive in [1], in experiment [2], in experiment [3], in experiment [4], in [5] and in experiment [6]. For the same compound, the compound was called inactive in experiment [7], in experiment [8] and in experiment [9].
For `CC(C)CCCCCCOC(=O)c1ccccc1C(=O)OCCCCCCC(C)C`, the outcome in [1], in experiment [2], in experiment [3], in [4], in experiment [5] and in experiment [6] was inactive. Also, the compound was classed as inactive in [7], in experiment [8] and in experiment [9].
Regarding `ClCc1ccccn1`, the compound was classed as inactive in [1], in [2], in experiment [3], in experiment [4], in experiment [5] and in experiment [6]. Also, the compound was classed as inactive in experiment [7] and in experiment [9].
